TDP1 inh – qHTS Assay for Inhibitors of Tyrosyl-DNA Phosphodiesterase (TDP1); recombinant TDP1, AlphaScreen DNA substrate cleavage; Potency, µM (doses to about 130 µM), without a hit: top-dose activity change, negative = inhibition, most hits filed as inhibitors; hit rate 0.28% among 350,000; AID 485290, 2010; also: nearly all actives have a fitted effect of over 40% in size
Target sequence (Q9NUW8 whole entry, looked up): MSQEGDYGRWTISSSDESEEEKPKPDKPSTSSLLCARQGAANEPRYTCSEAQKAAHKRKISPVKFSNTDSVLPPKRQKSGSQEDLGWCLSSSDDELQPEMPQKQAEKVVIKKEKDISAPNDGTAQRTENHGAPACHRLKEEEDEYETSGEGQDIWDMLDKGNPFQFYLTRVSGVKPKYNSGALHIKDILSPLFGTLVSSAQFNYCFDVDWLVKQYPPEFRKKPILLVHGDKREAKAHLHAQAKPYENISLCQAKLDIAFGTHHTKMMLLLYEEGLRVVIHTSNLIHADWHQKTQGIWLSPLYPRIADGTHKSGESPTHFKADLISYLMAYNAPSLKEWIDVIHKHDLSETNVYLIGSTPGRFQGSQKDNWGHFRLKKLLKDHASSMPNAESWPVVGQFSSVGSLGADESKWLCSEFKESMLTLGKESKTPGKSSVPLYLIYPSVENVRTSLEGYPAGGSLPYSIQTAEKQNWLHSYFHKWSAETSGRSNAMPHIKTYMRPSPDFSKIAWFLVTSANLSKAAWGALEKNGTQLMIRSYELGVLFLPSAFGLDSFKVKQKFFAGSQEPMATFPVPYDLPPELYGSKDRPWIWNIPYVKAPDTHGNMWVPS
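Recombinant E. coli-expressed Tdp1 (1 nM) preincubated with compound 15 min at RT, then 5'-biotin/3'-phosphotyrosine-FITC DNA substrate (15 nM) added for 5 min. AlphaScreen beads (10 ug/ml) added, 10 min RT; tyrosine-FITC cleavage read as signal loss.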
Gal4-VP16 FLuc – VP16 counterscreen qHTS for inhibitors of ROR gamma transcriptional activity. Potency, µM (series often up to 53.6 µM), without a hit: at the top dose activity, negative = inhibition, most hits filed as inhibitors. Drosophila S2 Gal4-VP16 UAS-luciferase, luminescence, 20 h. AID 2546, 2010. hit rate 3.5% among 310,000;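 also: Gal4-VP16 expression switched on by copper sulfate through the metallothionein promoter; nearly all actives have a fitted effect of over 50% in size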
TDP1 cell noCPT – qHTS for Inhibitors of human tyrosyl-DNA phosphodiesterase 1 (TDP1): qHTS in cells in absence of CPT; DT40 Tdp1-/- hTDP1 cells, no CPT, ATP luminescence, 48 h; Potency, µM (highest dose often 46.2 µM), for inactives: at the top dose activity change, negative = growth inhibition, hits mostly inhibitors; hit rate 15% among 420,000; also: nearly all actives have a fitted effect of over 55% in size
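Cells were dispensed at 400 per well, compounds added by pin tool, plates incubated ≥48 hr at 37 °C, then CellTiter-Glo added for 30 min at room temperature before luminescence reading. Line: DT40 Tdp1-/- complemented with hTDP1; camptothecin omitted.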
TDP1 cell CPT – qHTS for Inhibitors of human tyrosyl-DNA phosphodiesterase 1 (TDP1): qHTS in cells in presence of CPT | chicken DT40 Tdp1-/-;hTDP1 cells + 20 nM CPT, ATP luminescence, 48 h | Potency, µM (series often up to 46.2 µM), without a hit: top-dose activity change, negative = growth inhibition, most hits filed as inhibitors | hit rate 12% among 420,000; also: nearly all actives have a fitted effect of over 55% in size
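Cell growth measured by CellTiter-Glo luminescence after a minimum 48 h, 37 C compound exposure with 20 nM CPT in Tdp1-knockout DT40 cells stably expressing hTDP1, seeded 400/well; qHTS titration format.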
RORg inh – qHTS for inhibitors of ROR gamma transcriptional activity; Nuclear receptor ROR-gamma (Mus musculus), P51450; Drosophila S2 Gal4-RORgamma UAS-luciferase reporter, 20 h; Potency, µM (top dose mostly 53.6 µM), without a hit: at the top dose activity change, negative = inhibition, hits mostly inhibitors; hit rate 5.4% among 310,000; AID 2551, 2010; also: nearly all actives have a fitted effect of over 60% in size
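Stably transfected Drosophila Schneider cells are the test system, with ROR gamma fused to Gal4 and luciferase under UAS control; luminescence is read after 20 hr of 700 uM copper sulfate induction at ambient temperature.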
An asterisk follows results filed as active; ? = inconclusive; / = not tested or not shown; [ ] = another dose, or the depositor's remark. Shown are actives, neighbours in structure and some others; about 19% of the full set was active somewhere. Calls follow the shape of the dose curve; as a rule, active = well fitted curve in the direction sought with a large enough effect; inconclusive = small, poorly fitted or top-dose-only effect, or another doubt; inactive = no such curve, though single readings can be large; an effect the other way counts as inactive or inconclusive. % is scaled to controls: 0 for no effect and ±100 for the full control effect; potency is read from the fitted curve at half-maximal effect.

SMILES | TDP1 inh | Gal4-VP16 FLuc | TDP1 cell noCPT | TDP1 cell CPT | RORg inh
CCC(=O)Nc1ccccc1C(=O)OCc1ccc(C(=O)c2ccccc2)cc1 | -8% | -29% | ? | 21µM* | ?
Nc1nonc1C(=O)N/N=C/c1ccc(-c2cccc([N+](=O)[O-])c2)o1 | 3% | 2% | ? | -23% | -17%
O=C(NC1(Cc2ccccc2)CCN(CCc2cccs2)C1=O)c1ccccc1 (centres undefined) | 0% | / | ? | 26µM* | /
C(=C\c1ccccc1)/CN1CCN(C(c2cc3ccccc3o2)c2nnnn2Cc2ccccc2)CC1 (centres undefined) | / | / | 16µM* | ? | /
COCc1c(C(=O)Nc2ccc3nc(N4CCOCC4)sc3c2)oc2ccccc12 | 1%[56.1 µM] | / | ? | 15µM* | /
COc1cccc(/C(O)=C/c2nc3ccc(C(=O)NCCc4ccc(Cl)cc4)cc3[nH]c2=O)c1 | 6% | 14µM* | 6.5µM* | 6.5µM* | ?
O=S(=O)(c1ccc(N=C2NN=C(c3cc(F)ccc3F)CS2)cc1)N1CCOCC1 | 8% | 7% | 6.5µM* | 8.2µM* | 6%
CCCCN1CC(c2nc3ccccc3n2CCCCOc2c(C)cccc2C)CC1=O (centres undefined) | 3% | / | 7.3µM* | 12µM* | /
CC(C)NC(=O)[C@H]1C[C@@H]1[C@H](NC(=O)OCc1ccccc1)c1ccccc1 | 9% | -5% | / | / | 24%
CCOC(=O)C1CCN(C/C=C/c2ccccc2)CC1 | / | -8% | 14% | -12% | -28%
N#Cc1ccc(Cn2c(=O)c(C#N)c3n(c2=O)CCC3)cc1 | 6% | -15% | -11% | -21% | -11%
O=C(C[C@H]1C/C=C\CC[C@H](Cc2ccc(F)cc2)C(=O)OC[C@@H]2CCCN2C1=O)N[C@H](CO)Cc1ccccc1 | 1% | / | ? | 26µM* | /
COC(=O)Cn1c(CCS(=O)(=O)c2ccc(Cl)cc2)nc2ccccc21 | 9% | 4% | ? | -7% | 3.5µM*
O=C(Nc1cccc(Cl)c1)c1ccc2sc([C@H]3C[C@H](O)[C@@H](CO)O3)nc2c1 | / | / | 23µM* | 26µM* | /
COCCN(CCOC)C(=S)Nc1ccccc1 | -1% | ? | -19% | 5% | 41%
CCOC(=O)c1c(-c2ccccc2)oc2ccc(OCC(O)CNCCN(C)C)cc12 (centres undefined) | / | ? | ? | 16µM* | ?
O=C(N/N=C/c1cccnc1)c1ccc(Cn2cc([N+](=O)[O-])cn2)o1 | 0% | 14% | -13% | 1% | -2%
CC(C)COC(=O)c1ccc2c(c1O)C(=O)c1ccccc1C2=O | 3% | ? | 23µM* | ? | -6%
Cc1cccc(-c2nc(CSCC(=O)N3CCN(c4ccccn4)CC3)c(C)o2)c1 | 3% | -22% | ? | 21µM* | 40%
Cc1c(CCOC(=O)c2cccc([N+](=O)[O-])c2)sc[n+]1CC(=O)c1ccccc1 | 0% | 8% | ? | 8.2µM* | 9%
Cc1ccc(Nc2nnc(SC3CCOC3=O)s2)c(C)c1 (centres undefined) | 3% | 23% | 12% | 8% | 18%
CCc1nc2c(OCCOC)cccn2c1N(C)C(=O)c1ccc(C)cc1 | / | / | -4% | -3% | /
O=C(CN1C(=O)C(=O)c2ccccc21)c1ccc(Cl)cc1 | 5% | -4% | 3.3µM* | 5.8µM* | 29%
Cc1sc(NC(=O)C2=COCCO2)nc1-c1ccc(Cl)cc1 | -5% | / | 21µM* | ? | /
CC(C)n1cnc2c(NCc3ccccc3)cc(N[C@H](C)CO)cc21 | 11% | / | 4.6µM* | 2.3µM* | /
SMILES | TDP1 inh | Gal4-VP16 FLuc | TDP1 cell noCPT | TDP1 cell CPT | RORg inh
C=CCn1c(=O)c(C(=O)Nc2cc(C)ccn2)c(O)c2ccccc21 | / | 4% | 26µM* | 29µM* | 9%[1.91 µM]
C#CCN(C[C@H]1[C@H](OC(=O)NCc2ccco2)[C@H](OC(=O)NCc2ccco2)C[C@H]2C(=O)N(c3ccccc3)C(=O)[C@@H]12)S(=O)(=O)c1ccc(C)cc1 | / | / | ? | 2% | /
O=C1CC(c2ccccc2Br)c2cc3c(cc2N1)CCC3 (centres undefined) | 1% | -5% | / | / | 2%
Nc1sc(-c2ccccc2)cc1C(=O)NCCc1c[nH]c2ccccc12 | / | / | 15µM* | 16µM* | /
CCC(C)NCC(=O)Nc1ccc(-c2nc3cc(NC(=O)CNC(C)CC)ccc3o2)cc1 (centres undefined) | -2% | 11% | 7.3µM* | 6.5µM* | 10%
Clc1ccc(-c2nc(-c3cnccn3)no2)cc1 | 6% | -16% | ? | 7% | -21%
CCOC(=O)c1nc2ccccc2s1 | 2% | 9% | -8% | 3% | 17%
O=C(N/N=C/c1cnc(N2CCOCC2)s1)c1ccccc1 | 8% | -2%[10 µM] | -4% | 18% | -10%
COc1cccc(NC(=O)CN2C(=O)NC3(CCCC3)C2=O)c1 | -4% | -8% | 6% | 3% | -15%
COc1ccc(C(=O)N(Cc2ccccc2)c2cccc(C)c2)cc1 | -1% | 2% | ? | 15µM* | 5%
COc1ccc(CCNC(=O)C(=O)c2c[nH]c3ccccc23)cc1 | 6% | / | -16% | ? | /
Cc1ccc(S(=O)(=O)NC(=S)c2ccccc2)cc1 | / | / | -18% | -6% | /
COc1ccccc1Cn1c(CNS(=O)(=O)c2ccc3c(c2)CCCC3)nc2cccnc21 | 11% | / | ? | ? | /
COc1cccc(NC(=S)N2CCC(N(C)CC3CCCO3)CC2)c1 (centres undefined) | 5% | -24% | -1% | -19% | -3%
C[C@H](NC(=O)c1cc2c([nH]c3ccccc32)c(-c2ccccc2)n1)C(=O)O | / | -13% | ? | ? | 7%
C[N+]1(CCOS(=O)C23CC4CC(CC(C4)C2)C3)CCOCC1 (centres undefined) | 5% | 7% | -13% | 4% | 2%
CN(C1CCCCC1)S(=O)(=O)c1ccc(C(=O)Nc2sc3c(c2C(N)=O)CC(C)(C)NC3(C)C)cc1 | 3% | 0% | ? | ? | -39%
CCc1ccccc1NC(=O)CSc1nnc([C@H](CCSC)NC(=O)OC(C)(C)C)o1 | -2% | -15% | -23% | 1% | -5%
NS(=O)(=O)c1ccc(Nc2ccc3cc(S(=O)(=O)N4CCCCC4)ccc3n2)cc1 | -3% | -1% | ? | ? | 15%
CCC(Sc1nc2cc(OC)c(OC)cc2c(=O)n1CCc1ccc(S(N)(=O)=O)cc1)C(=O)NCCOC (centres undefined) | 7% | -4% | ? | -18% | 22%
N#CC(=C1C=CC(=NO)C(Cl)=C1)c1ccccc1 | / | / | 1.3µM* | 0.65µM* | /
CCCCC(C(=O)NC1CCCC1)N(Cc1ccccc1)C(=O)c1snc(C(N)=O)c1N (centres undefined) | / | 14% | 21µM* | ? | 31%

Compound activity from PubChem.
